Most compounds without a hit are left out; they make up all but 8% or so of the library.
MARV entry inh = inhibitors of Marburg virus binding or cell entry; Marburg virus pseudotyped entry inhibition, cell reporter; Potency, µM (titrated, usually from 37.8 µM), inactives show at the top dose activity change, negative = inhibition, usual class: inhibitors; 300,000 compounds, 1.8% hits; calls by dose curve; tested in HEK293 cells; further: potency means the concentration at half of the fitted maximal effect; on the % scale 0 is the no-effect control and ±100 the full control effect
HCMV antiviral = blocks human cytomegalovirus replication; AID 1259415; 410,000 compounds, 4.5% hits; activity change, negative = inhibition, % at 57.5 µM; HFF cells, HCMV-luciferase reporter, 72 h; stronger effect = lower value; in the data active means activity change below about -60%; inconclusive means no clear call, values can overlap the other calls; inactive means above about -39%; further: on the % scale 0 is the no-effect control and ±100 the full control effect
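Screen run at 2 compound doses on HFFs infected with reporter HCMV, MOI 1 PFU/cell. Luciferase activity from cell lysates at 72 h post infection gave inhibition relative to buffer-only and Salinomycin wells.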
Lassa entry inh = Lassa virus entry inhibition; Lassa virus pseudotype entry inhibition, cell reporter; Potency, µM (highest dose often 37.9 µM), without a hit: top-dose activity change, negative = inhibition, actives largely listed as inhibitors; 300,000 compounds, 1.2% hits; calls by dose curve; tested in HEK293 cells; further: potency means the concentration at half of the fitted maximal effect; on the % scale 0 is the no-effect control and ±100 the full control effect; nearly all actives have a fitted effect of over 50% in size
SARS PLP yeast = SARS-CoV PLP inhibition in yeast | S. cerevisiae expressing SARS-CoV PLpro, growth rescue | Potency, µM (doses to about 32.9 µM), without a hit: at the top dose activity, positive = growth rescue, usual class: activators | 330,000 compounds, 0.19% hits; calls by dose curve; further: potency means the concentration at half of the fitted maximal effect; 0% is about no effect; nearly all actives have a fitted effect of over 55% in size
FMDV inh = antivirals against foot and mouth disease virus; 410,000 compounds, 1.2% hits; FMDV antiviral cell-based qHTS; Potency, µM (series often up to 57.9 µM), without a hit: at the top dose activity change, negative = inhibition, most hits filed as inhibitors; calls by dose curve; tested in HEK293T cells; further: read-out not given here; potency means the concentration at half of the fitted maximal effect; on the % scale 0 is the no-effect control and ±100 the full control effect; nearly all actives have a fitted effect of over 45% in size
HCV inhibitor = inhibitors of hepatitis C virus infection; Huh7.5.1 HCVcc-Cre infection, luciferase reporter, 44 h; Potency, µM (titrated, usually from 41.8 µM), for inactives: top-dose activity change, negative = inhibition, hits mostly inhibitors; 340,000 compounds, 3.4% hits; AID 651820; active means well fitted inhibition curve with a large enough effect; inconclusive means small, poorly fitted or top-dose-only effect, or another doubt; inactive means no such curve, though single readings can be large or run the other way; further: potency means the concentration at half of the fitted maximal effect; on the % scale 0 is the no-effect control and ±100 the full control effect
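After 44 h co-culture of compound, cells and HCVcc-Cre (~0.5 moi), substrate is added for 15 min at room temperature and luciferase measured over 15 sec. Cells were seeded at 1,000/well and pre-cultured 4 h.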
Numbers without * were called inactive; ? = inconclusive; · = no result given; [ ] = another dose, or the depositor's remark.

SMILES | MARV entry inh | HCMV antiviral | Lassa entry inh | SARS PLP yeast | FMDV inh | HCV inhibitor
Cc1ccc2ccc3cccnc3c2n1 | ? | -78* | ? | · | 10% | ?
Nc1cccc2c(O)cccc12 | 15% | -102* | -5% | · | -4% | 22%
Cc1cc(C(=O)N/N=C/c2ccncc2)c2ccccc2n1 | -23%[46.1 µM] | -13 | -10% | 1% | -9% | -15%
Cc1ccc(-n2c(N)c(C(=O)N3CCOCC3)sc2=S)cc1 | 4% | -4 | 13% | 3% | 3% | ?
Cc1ccccc1OCC(O)COc1ccccc1C | 3%[46.1 µM] | -100* | ? | · | 16% | -22%
CCCc1nc2ccc(Br)cc2c(=O)n1-c1ccc([N+](=O)[O-])c(C(F)(F)F)c1 | ? | -87* | ? | -19% | ? | ?
COc1ccc(S(=O)(=O)c2cnc3ccc(Cl)cc3c2N2CCCCC2C)cc1 (stereo not given) | ? | -40 | · | · | -2% | ·
COc1cccc(/C=N/Nc2cc(Cl)nc(C)n2)c1O | 26% | 54 | 2% | -1% | 24% | 0%
CC(C)c1ccc(NC(=O)CN(C)S(=O)(=O)c2ccc3c(c2)n(C)c(=O)c(=O)n3C)cc1 | 12%[46.1 µM] | -12 | 6%[46.1 µM] | · | -16% | ·
COc1ccc(-c2cnc(N)nc2-c2ccc(OCc3ccccc3)cc2O)cc1 | ? | -1 | ? | -2% | ? | ?
Cc1ncsc1CCOC(=O)c1ccc(N2CCOCC2)c([N+](=O)[O-])c1 | · | -61* | · | -5% | -1% | -4%
CCOc1ccc(OCC)c(NC(=O)c2nnn(CC(=O)Nc3ccc(C)cc3C)c2N)c1 | 7%[46.1 µM] | 0 | 12%[46.1 µM] | · | -18% | ·
COc1ccc(NS(=O)(=O)c2ccc3nc(COc4cccc5ccccc45)[nH]c3c2)cc1 | 15µM* | -79* | ? | -11% | -20% | ?
COCC=CC1=CC2=CC(=O)C(C)(OC(=O)c3cnc4ccccc4n3)C(=O)C2=CN1Cc1ccccc1 (stereo not given) | 19%[14.2 µM] | · | · | · | · | ·
O=C(NCc1cccs1)c1ccc(CSc2nc3ccncc3n2Cc2ccccc2F)cc1 | ? | -26 | · | · | 23% | ·
CCN(C(=O)CSc1nc2ccccc2n1Cc1ccc(F)cc1Cl)c1ccccc1 | · | -12 | 17%[46.1 µM] | · | -24% | ·
CN1CCN(C(=O)CCN2C(=O)/C(=C\c3ccc(Cl)cc3)SC2=S)CC1 | · | · | · | -2% | -19% | 8%
O=c1cc(-c2cccc(F)c2)[nH]c2ccccc12 | ? | -77* | ? | 2% | -9% | 4%[8.37 µM]
CCCCN1C(=O)C(O)(CC(=O)c2ccc(C(C)(C)C)cc2)c2ccccc21 (stereo not given) | ? | ? | 5%[46.1 µM] | · | 0% | ·
O=C(Cn1cnc([N+](=O)[O-])n1)N/N=C/c1ccc(O)cc1O | ? | 47 | ? | 21% | -21% | ?
CC1CCN(S(=O)(=O)c2cc(C(=O)N3CCN(c4cccc(Cl)c4)CC3)n(C)c2)CC1 | · | ? | -22%[46.1 µM] | · | ? | ·
CC(C)=NOc1cc(NC(=O)CCl)cc([N+](=O)[O-])c1 | 23µM* | -83* | 18µM* | -3% | 7.9µM* | 25µM*
CC(=O)c1ccc(OCc2cc(C(=O)N3CCN(c4ccccc4)CC3C)no2)cc1 (stereo not given) | · | 0 | · | -3% | -8% | 22µM*
O=C(O)c1cccc(NC(=O)c2ccccc2)c1 | · | 15 | · | · | -6% | 10%
CCc1ccc(CNC(=O)c2ccc3c(c2)nc2n3CCOC2)cc1 | · | -3 | 2%[46.1 µM] | · | 19% | ·
SMILES | MARV entry inh | HCMV antiviral | Lassa entry inh | SARS PLP yeast | FMDV inh | HCV inhibitor
O=C1c2cccc3cc([N+](=O)[O-])cc(c23)C(=O)N1CC1CCCO1 (stereo not given) | -2% | -63* | -4% | -2% | -21% | ?
CC(C)(C)NC(=O)C(c1c[nH]c2ccccc12)N(C(=O)Cn1nnc(-c2ccc(F)cc2)n1)c1cccc(O)c1 (stereo not given) | 11µM* | -20 | ? | 2% | ? | 10µM*
COc1ccc(C(C)(O)c2nc(-c3ccccc3)cs2)cc1 (stereo not given) | · | -78* | · | · | -17% | ·
CCOC(=O)c1c(-c2ccc(C)o2)csc1NC(=O)CN1CCC(C(N)=O)CC1 | -13%[46.1 µM] | -3 | -21% | 0% | ? | 4.5µM*
COc1cccc(O[C@H]2C=C[C@@H](c3ccccc3)O[C@H]2CO)c1 | 4%[14.2 µM] | · | · | · | · | ·
COC(=O)c1[nH]c2cc(OC)ccc2c1NC(=O)CCN1CCN(c2cccc(C)c2C)CC1 | ? | 8 | ? | -1% | 40µM* | 6.3µM*
O=C(OCc1nc2ccccc2s1)c1cccs1 | 16% | -62* | 5% | · | 11% | 15%
COc1cc(NC(=O)c2csc(C(O)c3ccc(C(C)(C)C)cc3)n2)cc(OC)c1OC (stereo not given) | · | 20 | · | · | · | ·
Cc1ccccc1S(=O)(=O)N1[C@@H](c2ccccc2)C(C(=O)O)=CC[C@H]1c1ccc(Cl)cc1 | · | -99* | · | 2% | 3% | 4%
OCCCn1c(C2CCCN2c2nc(-c3ccc(Cl)cc3)cs2)nc2cc(C(F)(F)F)ccc21 (stereo not given) | · | -66* | · | · | -16% | ?
COc1ccccc1NC(=S)Nc1cccc2cnccc12 | ? | -79* | -2% | -4% | ? | 10µM*
COc1ccccc1CNS(=O)(=O)c1ccc2c(c1)CC(C)N2C(=O)C1CC1 (stereo not given) | · | ? | · | 4% | -9% | ?
Cc1ccc(C(C)(C)C)cc1S(=O)(=O)N1CCC(C(=O)N2CCN(c3ccc(O)cc3)CC2)CC1 | ? | ? | 2.8µM* | 1% | ? | ?
CCOCCC(=O)Nc1ccc2c(c1)c(=O)n(C)n2Cc1cccc(C(F)(F)F)c1 | · | -62* | · | · | 0% | ·
CCc1cccc(-n2c(=O)c3cccnc3n2CC(=O)NCc2ccccc2)c1 | · | -21 | -8%[46.1 µM] | · | -1% | ·
COc1cccc(NC(=O)c2cc(CN3CCOCC3)on2)c1 | · | 37 | ? | · | 39% | ·
COC(=O)c1cccc(C(=O)NCc2nc(-c3ccccc3NC(C)=O)oc2C)c1 | · | · | · | · | 14% | ·
O=C(O)CCCN=C1NC2(CCCC2)CC2=C1CCCC2 | 0% | · | · | · | · | ·

High-throughput results from PubChem BioAssay.
